Measured values as given in PubChem BioAssay (NCATS).
Results filed as inconclusive are left out. Values without a mark were called inactive. Calls come from the whole dose curve; as a rule, active = well fitted inhibition curve with a large enough effect; inconclusive = small, poorly fitted or top-dose-only effect; inactive = flat fitted curve, though single readings scatter.

Assay: qHTS of Trypanosoma Brucei Inhibitors: LOPAC Validation (AID 624147); note: 0% is about no effect
Conditions: purified enzyme assay, luminescence, 45 min; series mostly up to 57.5 µM; activity change, negative = inhibition: at the top concentration
Procedure, shortened: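 Readout: single end-point luminescence (Kinase-Glo Plus, 10 min). Reaction conditions were TbPYK/substrate plus 130 uM ADP, 45 min at RT, pH 7.2 TEA buffer. No-enzyme wells served as controls, and data were normalized before concentration-response fitting.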

| Structure (SMILES) | activity change, negative = inhibition [%] |
| --- | --- |
| CC(=O)O[C@H]1C[C@@H]2CC[C@@H]3[C@H](CC[C@@]4(C)[C@H]3C[C@H]([N+]3(C)CCCCC3)[C@@H]4OC(C)=O)[C@@]2(C)C[C@@H]1[N+]1(C)CCCCC1 | -8.98 |
| CC1(C)CCC(NC(=O)[C@@H](N)CCC(=O)O)CC1 | -8.66 |
| COc1cc(NS(C)(=O)=O)ccc1Nc1c2ccccc2nc2ccccc12 | -5.33 |
| CNCCC=C1c2ccccc2CCc2ccccc21 | -4.55 |
| CCC(NC(C)C)C(O)c1ccc(O)c(O)c1 (stereo unspecified) | -3.07 |
| COc1cc2c(cc1O)CC[C@@H]1[C@@H]2CC[C@]2(C)[C@@H](O)CC[C@@H]12 | -11.3 |
| CN1C2CCC1CC(OC(=O)c1c[nH]c3ccccc13)C2 (stereo unspecified) | -1.62 |
| C1CCc2nnnn2CC1 | -5.26 |
| C[C@]12CC[C@@H]3c4ccc(O)cc4CC[C@H]3[C@@H]1CC[C@@H]2O | 2.1 |
| C[N+]1(CCCCC[N+]2(C)CCCC2)CCCC1 | -7.58 |
| CC(C)C[C@H]1C(=O)N2CCC[C@H]2[C@]2(O)O[C@](NC(=O)[C@@H]3C=C4c5cccc6[nH]c(Br)c(c56)C[C@H]4N(C)C3)(C(C)C)C(=O)N12 | 3.93 |
| CC[C@H](C)C(=O)O[C@H]1CCC=C2C=C[C@H](C)[C@H](CC[C@@H]3C[C@@H](O)CC(=O)O3)[C@H]21 | -12.8 |
| Nc1cc(Cl)c(NC2=NCCN2)c(Cl)c1 | 5.94 |
| O=C1CCC(c2ccc(-n3ccnc3)cc2)=NN1 | -6.26 |
| COC(=O)[C@H]1[C@H]2C[C@H]3c4[nH]c5ccccc5c4CCN3C[C@H]2CC[C@@H]1O | -7.37 |
| CCCn1c(=O)[nH]c(=O)c2[nH]cnc21 | -7.25 |
